Source: PubChem BioAssay (Tox21)
Inconclusive results are not listed. Active and inactive are the calls of the source. Unless noted, the call rests on the fitted dose curve; in most records, active means well fitted curve in the direction sought with a large enough effect in the repeat runs; inconclusive means weak or mixed curves; inactive means no such curve, though single readings can be large; an effect the other way counts as inactive or inconclusive.

Experiments:
[1] = qHTS assay for small molecule agonists of the p53 signaling pathway (AID 651631; calls by dose curve; further: nearly all actives have a fitted effect of over 15% in size)
Method in brief: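 p53RE-bla HCT-116 cells; compounds 16 h, 37 °C; LiveBLAzer B/G FRET substrate 2 h RT; fluorescence intensity read-out, qHTS format.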

[2] = qHTS assay for small molecules that induce genotoxicity in human embryonic kidney cells expressing luciferase-tagged ATAD5 (AID 651632); further: nearly all actives have a fitted effect of over 15% in size
Method in brief: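 Genotoxicity read-out via ATAD5-luciferase: HEK293T cells, 16 hr compound incubation at 37C, Amplite detection.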

[3] = qHTS assay for small molecule agonists of the p53 signaling pathway - cell viability (AID 651633; calls by dose curve;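 further: p53RE-bla HCT reporter cells with a stable beta-lactamase p53 reporter; series mostly up to about 83 µM; nearly all actives have a fitted effect of over 30% in size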)
Method in brief: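 Viability counter-read: CellTiter-Glo luminescence (30 min, room temperature) in the same p53RE-bla plates. These plates had been exposed to compounds for 16 h at 37 C.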

[4] = qHTS assay for small molecules that induce genotoxicity in human embryonic kidney cells expressing luciferase-tagged ATAD5 - cell viability (AID 651634; calls by dose curve; further: nearly all actives have a fitted effect of over 25% in size)
Method in brief: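 Live-cell protease activity (CellTiter-Fluor, fluorescence) indicates viability. HEK293T cells with luciferase-tagged ATAD5; 15.5 hr compound treatment at 37C.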

[5] = qHTS assay for small molecule disruptors of the mitochondrial membrane potential - cell viability (AID 720634; calls by dose curve;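 further: human HepG2 liver cancer cells; series mostly up to about 83 µM; nearly all actives have a fitted effect of over 20% in size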)
Method in brief: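 Human hepatoma HepG2 cells were treated for 1 hr with test chemicals, then given m-MPI dye and CellTiter-Glo. Cell viability reflects luminescence proportional to cellular ATP.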

[6] = qHTS assay to test for compound auto fluorescence at 590 nm (red) in HepG2 cells (AID 720674)
Method in brief: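 We screened compounds on adherent HepG2 cells, incubating them for an hour at 37 C in 5% CO2 before reading emission at 590 nm under 540 nm excitation; values reflect equivalence to Rose Bengal sodium fluorescence.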

[7] = qHTS assay to test for compound auto fluorescence at 535 nm (green) in HepG2 cells (AID 720675)
[8] = qHTS assay to test for compound auto fluorescence at 460 nm (blue) in HEK293 cells (AID 720678)
Method in brief: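 Intrinsic compound fluorescence is recorded in live HEK293 cultures after overnight incubation at 37C, 5% CO2, using excitation 405 nm and emission 460 nm. Values are referenced to triamterene.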

[9] = qHTS assay to test for compound auto fluorescence at 590 nm (red) in HEK293 cells (AID 720679)
Method in brief: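 Red autofluorescence, HEK293 cells: 2,000 cells/well; attach 4-5 hr 37C; add 23 nL cpd or DMSO; incubate o/n 37C 5% CO2; read Ex540/Em590; Rose Bengal sodium reference.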

[10] = qHTS assay to test for compound auto fluorescence at 535 nm (green) in HEK293 cells (AID 720680)
[11] = qHTS assay to test for compound auto fluorescence at 460 nm (blue) in HEK293 cell free culture (AID 720681)
Method in brief: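 Blue fluorescence (Ex 405/Em 460 nm, triamterene-equivalent) was read immediately after pin transfer of compound or DMSO into medium (DMEM, 10% FBS) without cells.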

[12] = qHTS assay to test for compound auto fluorescence at 590 nm (red) in HEK293 cell free culture (AID 720683)
Method in brief: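 Red-channel autofluorescence of compounds in culture medium (DMEM, 10% FBS), no cells, measured at 540/590 nm. Rose Bengal sodium is the reference fluorophore for equivalence.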

[13] = qHTS assay to test for compound auto fluorescence at 590 nm (red) in HepG2 cell free culture (AID 720684)
Method in brief: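 Steps: dispense MEM/10% FBS medium, no cells; pin compound or DMSO vehicle; read red channel, Ex/Em 540/590 nm. Output given as Rose Bengal sodium equivalents.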

[14] = qHTS assay to test for compound auto fluorescence at 460 nm (blue) in HepG2 cell free culture (AID 720685)
Method in brief: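 Compound (23 nL) or DMSO pinned into cell-free MEM with 10% FBS; blue fluorescence read at 405/460 nm excitation/emission, expressed as auto-fluorescence equivalency to triamterene.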

[15] = qHTS assay to test for compound auto fluorescence at 535 nm (green) in HepG2 cell free culture (AID 720686)
[16] = qHTS assay to test for compound auto fluorescence at 460 nm (blue) in HepG2 cells (AID 720687)
Method in brief: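 Blue-channel autofluorescence (Ex/Em 405/460 nm, triamterene-equivalent) was measured after 1 hr compound exposure at 37 C, 5% CO2. Cells were HepG2, plated overnight at 37 C in MEM plus 10% FBS.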

[17] = target: Glucocorticoid receptor (Homo sapiens) (UniProt P04150); experiment: qHTS assay to identify small molecule agonists of the glucocorticoid receptor (GR) signaling pathway (AID 720691; active means well fitted activation curve with a large enough effect in the signal ratio in the repeat runs, not every such curve was filed as active; the % refers to the signal ratio)
Sequence of Glucocorticoid receptor (Homo sapiens) (P04150 whole entry, looked up): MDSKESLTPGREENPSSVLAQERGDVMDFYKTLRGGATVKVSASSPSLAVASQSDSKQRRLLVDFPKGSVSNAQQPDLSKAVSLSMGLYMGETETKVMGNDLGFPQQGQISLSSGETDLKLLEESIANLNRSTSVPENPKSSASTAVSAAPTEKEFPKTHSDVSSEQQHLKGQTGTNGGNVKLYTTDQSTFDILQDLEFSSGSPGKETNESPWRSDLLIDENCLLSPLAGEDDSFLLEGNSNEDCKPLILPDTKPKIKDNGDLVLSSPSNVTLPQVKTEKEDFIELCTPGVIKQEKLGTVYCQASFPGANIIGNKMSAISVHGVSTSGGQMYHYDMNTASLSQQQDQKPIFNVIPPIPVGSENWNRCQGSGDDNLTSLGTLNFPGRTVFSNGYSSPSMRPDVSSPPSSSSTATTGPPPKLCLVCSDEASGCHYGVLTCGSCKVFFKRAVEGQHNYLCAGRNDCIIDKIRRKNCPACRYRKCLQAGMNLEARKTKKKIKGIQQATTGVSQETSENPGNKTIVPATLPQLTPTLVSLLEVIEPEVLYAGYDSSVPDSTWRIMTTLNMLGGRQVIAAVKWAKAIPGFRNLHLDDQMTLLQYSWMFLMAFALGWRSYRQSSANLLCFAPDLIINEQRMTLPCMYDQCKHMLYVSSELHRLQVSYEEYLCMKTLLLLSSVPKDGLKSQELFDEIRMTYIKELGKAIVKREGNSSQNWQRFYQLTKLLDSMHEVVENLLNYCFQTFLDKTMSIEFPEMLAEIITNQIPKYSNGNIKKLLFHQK
Method in brief: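 Beta-lactamase reporter activity, read as fluorescence intensity, was measured in GR-bla HeLa cells exposed to compounds for 18 h at 37 C and then loaded with LiveBLAzer B/G FRET substrate for 2 h at room temperature.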

[18] = target: Glucocorticoid receptor (Homo sapiens) (UniProt P04150); experiment: qHTS assay to identify small molecule antagonists of the glucocorticoid receptor (GR) signaling pathway (AID 720692; active means well fitted inhibition curve with a large enough effect in the signal ratio in the repeat runs, not every such curve was filed as active; the % refers to the signal ratio)
Method in brief: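 Fluorescence from cleaved LiveBLAzer B/G FRET substrate reports GRE-driven beta-lactamase in HeLa cells; compounds are tested against 5 nM dexamethasone (final) over 18 h at 37 C, substrate incubation 2 h at room temperature.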

[19] = qHTS assay to test for compound auto fluorescence at 535 nm (green) in HEK293 cell free culture (AID 720682)
Method in brief: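 Cell-free medium (DMEM, 10% FBS) receives compound or DMSO by pintool. Plate read directly at Ex 485/Em 535 nm. Signal converted to fluorescein equivalency.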

[20] = qHTS assay for small molecule disruptors of the mitochondrial membrane potential (AID 720635)
Method in brief: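 Mitochondrial membrane potential tracked with Mito-MPS dye, red aggregates (ex 540/em 590 nm) against green monomers (ex 490/em 535 nm). Compound treatment 1 hr at 37C, dye 30 min in HepG2.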
On the % scale 0 is the no-effect control and ±100 the full control effect.

CCN(CCO)CCO
inactive: Potency [1] | outcome [2] | Potency [3] | Potency [4] | Potency [5] | outcome [6] | outcome [7] | outcome [8] | outcome [9] | outcome [10] | outcome [11] | outcome [12] | outcome [13] | outcome [14] | outcome [15] | outcome [16] | Potency [17] | Potency [18]

CCN[C@@H](C)Cc1ccccc1
inactive: Potency [1] | outcome [2] | Potency [3] | Potency [4] | Potency [5] | outcome [6] | outcome [7] | outcome [8] | outcome [9] | outcome [10] | outcome [11] | outcome [12] | outcome [13] | outcome [14] | outcome [15] | outcome [16] | Potency [17] | Potency [18]

O=[N+]([O-])CCO
inactive: Potency [1] | outcome [2] | Potency [3] | Potency [4] | outcome [6] | outcome [7] | outcome [8] | outcome [9] | outcome [10] | outcome [11] | outcome [19] | outcome [12] | outcome [13] | outcome [14] | outcome [15] | outcome [16] | Potency [17] | Potency [18]

CC(=NC#N)N(C)Cc1ccc(Cl)nc1
inactive: Potency [1] | outcome [2] | Potency [3] | Potency [4] | Potency [5] | outcome [6] | outcome [7] | outcome [8] | outcome [9] | outcome [10] | outcome [11] | outcome [19] | outcome [12] | outcome [14] | outcome [15] | outcome [16]

O=C(O)C(F)(F)C(F)(F)C(F)(F)C(F)(F)C(F)(F)C(F)(F)F
inactive: Potency [1] | outcome [2] | Potency [3] | Potency [4] | Potency [5] | outcome [6] | outcome [7] | outcome [8] | outcome [9] | outcome [10] | outcome [11] | outcome [19] | outcome [12] | outcome [14] | outcome [15] | outcome [16]

CCOC(=O)c1ncn2c1CN(C)C(=O)c1c(I)cccc1-2
inactive: Potency [1] | outcome [2] | Potency [3] | Potency [4] | Potency [5] | outcome [6] | outcome [7] | outcome [8] | outcome [9] | outcome [10] | outcome [11] | outcome [12] | outcome [14] | outcome [15] | outcome [16]

CCOc1cc(OP(=S)(OC)OC)nc(CC)n1
inactive: Potency [1] | outcome [2] | Potency [3] | Potency [4] | Potency [5] | outcome [6] | outcome [7] | outcome [8] | outcome [9] | outcome [11] | outcome [19] | outcome [12] | outcome [13] | outcome [14] | outcome [15] | outcome [16] | Potency [17] | Potency [18]

CN(C)C(=O)Oc1cc(OC(=O)N(C)C)cc(C(O)CNC(C)(C)C)c1 (stereo unspecified)
inactive: Potency [1] | outcome [2] | Potency [3] | Potency [4] | Potency [5] | fluorescence, relative to Rose Bengal [6] 0.42% [at 18.6 µM] | fluorescence, % of fluorescein control [7] 0.0476% [at 18.6 µM] | fluorescence, % of triamterene [8] 0.0042% [at 18.6 µM] | fluorescence, % of fluorescent control [9] 0.104% [at 18.6 µM] | fluorescence, % of fluorescent control [11] 0.0217% [at 18.6 µM] | fluorescence, % of fluorescent control [12] -0.0016% [at 18.6 µM] | fluorescence, % of Rose Bengal [13] -0.0966% [at 18.6 µM] | fluorescence, % of fluorescent control [14] 0.0484% [at 18.6 µM] | fluorescence, % of fluorescein control [15] -0.0661% [at 18.6 µM] | fluorescence, % of fluorescent control [16] 0.0969% [at 18.6 µM] | Potency [17] | Potency [18]

CC[C@H](N)c1ccccc1
inactive: Potency [1] | outcome [2] | Potency [3] | Potency [4] | Potency [5] | outcome [6] | outcome [7] | outcome [8] | outcome [9] | outcome [10] | outcome [11] | outcome [19] | outcome [12] | outcome [13] | outcome [14] | outcome [16] | Potency [18]

COC1=CC(=O)O[C@@H](/C=C/c2ccccc2)C1
inactive: Potency [1] | outcome [2] | Potency [3] | Potency [5] | Potency [20] | outcome [6] | outcome [7] | outcome [8] | outcome [9] | outcome [10] | outcome [11] | outcome [19] | outcome [12] | outcome [14] | outcome [15] | outcome [16] | Potency [17] | Potency [18]

O=C(CCl)NCO
inactive: Potency [1] | outcome [2] | Potency [3] | Potency [4] | Potency [5] | outcome [6] | outcome [7] | outcome [8] | outcome [9] | outcome [11] | outcome [19] | outcome [12] | outcome [13] | outcome [14] | outcome [15] | outcome [16]

O=c1[nH]oc2c1CCNC2
inactive: Potency [1] | outcome [2] | Potency [3] | Potency [4] | outcome [6] | outcome [7] | outcome [8] | outcome [9] | outcome [10] | outcome [11] | outcome [19] | outcome [12] | outcome [13] | outcome [14] | outcome [16] | Potency [17] | Potency [18]

CC1NCCOC1c1ccccc1 (stereo unspecified)
inactive: Potency [1] | outcome [2] | Potency [3] | Potency [5] | Potency [20] | outcome [6] | outcome [7] | outcome [8] | outcome [9] | outcome [10] | outcome [11] | outcome [12] | outcome [13] | outcome [14] | outcome [15] | outcome [16]

CCCCCCCCBr
inactive: Potency [1] | outcome [2] | Potency [3] | Potency [4] | outcome [6] | outcome [7] | outcome [8] | outcome [9] | outcome [10] | outcome [11] | outcome [19] | outcome [12] | outcome [13] | outcome [14] | outcome [15] | outcome [16] | Potency [18]

C/C(=N\NC(=O)Nc1cc(F)cc(F)c1)c1ncccc1C(=O)O
inactive: Potency [1] | outcome [2] | Potency [3] | Potency [5] | Potency [20] | outcome [6] | outcome [7] | outcome [8] | outcome [9] | outcome [10] | outcome [11] | outcome [19] | outcome [12] | outcome [14] | outcome [16] | Potency [17] | Potency [18]

NC(=O)CS(=O)C(c1ccccc1)c1ccccc1 (stereo unspecified)
inactive: Potency [1] | outcome [2] | Potency [3] | Potency [4] | Potency [5] | outcome [6] | outcome [7] | outcome [8] | outcome [9] | outcome [11] | outcome [19] | outcome [12] | outcome [14] | outcome [15] | outcome [16] | Potency [17] | Potency [18]

Oc1ccc2c3c1O[C@H]1[C@@H](O)C=C[C@H]4[C@@H](C2)NCC[C@@]341
inactive: Potency [1] | outcome [2] | Potency [3] | outcome [6] | outcome [7] | outcome [8] | outcome [9] | outcome [10] | outcome [11] | outcome [19] | outcome [12] | outcome [13] | outcome [14] | outcome [15] | outcome [16]
